# Structures can show the parent of a compound that is named as a salt. ± gives the standard deviation of the averaged measurements.
# Test system: E. coli TESEC Mtb Alr
# Experiment: growth (OD600 after 10 h); higher = more growth (less inhibition)
# Conditions: arabinose 10000000 nM; compound 0.1 mM; raw OD600 reference: median of DMSO wells […], cell-free background 0.052
# Procedure: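 TESEC Mtb Alr E. coli (ΔaraC ΔtolC ΔentC Δalr ΔdadX, arabinose-inducible Mtb Alr) or the Alr+ wild-type control strain, grown in defined M9-fructose medium without D-alanine in 96-well plates with Prestwick library compounds at 0.1 mM and 1% DMSO. Low Alr induction is 0.1 µM arabinose and high induction is 10 mM arabinose.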
row,Compound,growth
1,CN1CCc2cccc3c2[C@H]1Cc1ccc(O)c(O)c1-3 [R(-) Apomorphine hydrochloride hemihydrate],0.199 ± 0.11
2,CN1CCCN(C(c2ccccc2)c2ccc(Cl)cc2)CC1 (stereo not given) [Homochlorcyclizine dihydrochloride],0.118 ± 0.018
3,Cc1ncc(CO)c(CO)c1O [Pyridoxine hydrochloride],0.32 ± 0.013
4,O=C(NCC(O)CO)c1c(I)c(C(=O)NCC(O)CO)c(I)c(N(CCO)C(=O)CO)c1I (stereo not given) [Ioversol],0.362 ± 0.017
5,C[C@@H]1[C@H](O)[C@@H](C)/C=C/C=C/C=C/C=C/C=C/C=C/C=C/[C@H](O[C@@H]2O[C@H](C)[C@@H](O)[C@H](N)[C@@H]2O)C[C@@H]2O[C@](O)(C[C@@H](O)C[C@@H](O)[C@H](O)CC[C@@H](O)C[C@@H](O)CC(=O)O[C@H]1C)C[C@H](O)[C@H]2C(=O)O [Amphotericin B],0.478 ± 0.027
6,C=Cc1c(C)c2cc3nc(cc4[nH]c(cc5nc(cc1[nH]2)C(C)=C5CCC(=O)O)c(CCC(=O)OC)c4C)[C@@]1(C)C3=CC=C(C(=O)OC)C1C(=O)OC.C=Cc1c(C)c2cc3nc(cc4[nH]c(cc5nc(cc1[nH]2)C(C)=C5CCC(=O)OC)c(CCC(=O)O)c4C)[C@@]1(C)C3=CC=C(C(=O)OC)C1C(=O)OC (stereo not given in full) [Verteporfin],0.439 ± 0.021
7,CC(C)C[C@H](NC(=O)[C@@H](O)[C@H](N)Cc1ccccc1)C(=O)O [Ubenimex],0.323 ± 0.018
8,CC(COc1ccccc1)N(CCCl)Cc1ccccc1 (stereo not given) [Phenoxybenzamine hydrochloride],0.0624 ± 0.018
9,CN(C)CCCOc1nn(Cc2ccccc2)c2ccccc12 [Benzydamine hydrochloride],0.283 ± 0.021
10,CC1CS(=O)(=O)CCN1/N=C/c1ccc([N+](=O)[O-])o1 (stereo not given) [Nifurtimox],0.0644 ± 0.012
11,NCC[C@H](O)C(=O)N[C@@H]1C[C@H](N)[C@@H](O[C@H]2O[C@H](CN)[C@@H](O)[C@H](O)[C@H]2O)[C@H](O)[C@H]1O[C@H]1O[C@H](CO)[C@@H](O)[C@H](N)[C@H]1O [Amikacin hydrate],0.0532 ± 0.0009
12,"Cc1cn([C@H]2C[C@H](N=[N+]=[N-])[C@@H](CO)O2)c(=O)[nH]c1=O [Zidovudine, AZT]",0.125 ± 0.017
13,NC1CCN(c2nc3c(cc2F)c(=O)c(C(=O)O)cn3-c2ccc(F)cc2F)C1 (stereo not given) [Tosufloxacin hydrochloride],0.0578 ± 0.0027
14,CC[C@H](C)C(=O)O[C@H]1C[C@H](O)C=C2C=C[C@H](C)[C@H](CC[C@@H](O)C[C@@H](O)CC(=O)O)[C@H]21 [Pravastatin],0.337 ± 0.026
15,CC(NCCC(c1ccccc1)c1ccccc1)c1ccccc1 (stereo not given) [Fendiline hydrochloride],0.0578 ± 0.0028
16,CCN1CCCC(OC(=O)C(c2ccccc2)c2ccccc2)C1 (stereo not given) [Piperidolate hydrochloride],0.329 ± 0.011
17,COc1ccc(C(=O)NCc2ccc(OCCN(C)C)cc2)cc1OC [Itopride],0.349 ± 0.0081
18,CCCCOc1ccc(C(=O)CCN2CCCCC2)cc1 [Dyclonine hydrochloride],0.355 ± 0.033
19,CC(C)C(=O)c1c(C(C)C)nn2ccccc12 [Ibudilast],0.229 ± 0.0069
20,"CC(O)(P(=O)(O)O)P(=O)(O)O [Etidronic acid, disodium salt]",0.261 ± 0.056
21,Nc1ccc(O)c(C(=O)O)c1 [Mesalamine],0.363 ± 0.011
22,CC=CC1=C(C(=O)O)N2C(=O)[C@@H](NC(=O)[C@H](N)c3ccc(O)cc3)[C@H]2SC1 [Cefprozil],0.374 ± 0.015
23,O=C(OCC(O)CO)c1ccccc1Nc1ccnc2cc(Cl)ccc12 (stereo not given) [Glafenine hydrochloride],0.149 ± 0.02
24,CC1Cc2ccccc2N1NC(=O)c1ccc(Cl)c(S(N)(=O)=O)c1 (stereo not given) [Indapamide],0.336 ± 0.018
25,CN(C)CCN1C(=O)c2ccccc2N(C)c2ccccc21 [Dibenzepine hydrochloride],0.34 ± 0.015
26,CO[C@@]1(NC(=O)Cc2cccs2)C(=O)N2C(C(=O)O)=C(COC(N)=O)CS[C@@H]21 [Cefoxitin sodium salt],0.052 ± 0.0013
27,CCC1(c2ccccc2)NC(=O)N(C)C1=O (stereo not given) [Mephenytoin],0.31 ± 0.011
28,CCN(CC)CC#CCOC(=O)C(O)(c1ccccc1)C1CCCCC1 (stereo not given) [Oxybutynin chloride],0.145 ± 0.025
29,COC(=O)[C@H](c1ccccc1Cl)N1CCc2sccc2C1 [Clopidogrel],0.0754 ± 0.014
30,CN(C)CCOc1ccc(/C(=C(/CCCl)c2ccccc2)c2ccccc2)cc1 [Toremifene],0.0577 ± 0.0032

# — the supplement of paper PMC9262897, “Low-cost anti-mycobacterial drug discovery using engineered E. coli” (Nature Communications, 2022)
